Screening results (PubChem)
PNC assembly inh: blocks assembly of the perinucleolar compartment. AID 2417. PC3M PTB-GFP, PNC prevalence imaging, 16 h; active compounds read low. activity change (PNC), negative = inhibition, % at 10 µM. 140,000 compounds, 3.1% hits;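 active = readout at or below -70, meaning at least 70% loss of cells showing the perinucleolar compartment, a nuclear body marking cancer cells; inconclusive = readout between -30 and a set limit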;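 also: plate controls were DMSO wells for no effect and camptothecin positive control wells for full effect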
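Compounds are pinned in duplicate onto adhered PC3M cells stably expressing GFP-tagged PTB and incubated 16 h at 37 C. Cells are then fixed, nuclei stained with Hoechst, and PNC-positive cells counted.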
ALDH1A1 inh: blocks purified human ALDH1A1 activity; 220,000 compounds, 7.3% hits; AID 1030; Potency, µM (doses to about 75.3 µM), for the others: top-dose activity, negative = inhibition, usual class: inhibitors; P00352; Purified ALDH1A1, NADH fluorescence, propionaldehyde substrate;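 also: potency is read from the fitted curve at half-maximal effect; plate controls were no enzyme wells and a reference inhibitor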
Target sequence (P00352 whole entry, looked up): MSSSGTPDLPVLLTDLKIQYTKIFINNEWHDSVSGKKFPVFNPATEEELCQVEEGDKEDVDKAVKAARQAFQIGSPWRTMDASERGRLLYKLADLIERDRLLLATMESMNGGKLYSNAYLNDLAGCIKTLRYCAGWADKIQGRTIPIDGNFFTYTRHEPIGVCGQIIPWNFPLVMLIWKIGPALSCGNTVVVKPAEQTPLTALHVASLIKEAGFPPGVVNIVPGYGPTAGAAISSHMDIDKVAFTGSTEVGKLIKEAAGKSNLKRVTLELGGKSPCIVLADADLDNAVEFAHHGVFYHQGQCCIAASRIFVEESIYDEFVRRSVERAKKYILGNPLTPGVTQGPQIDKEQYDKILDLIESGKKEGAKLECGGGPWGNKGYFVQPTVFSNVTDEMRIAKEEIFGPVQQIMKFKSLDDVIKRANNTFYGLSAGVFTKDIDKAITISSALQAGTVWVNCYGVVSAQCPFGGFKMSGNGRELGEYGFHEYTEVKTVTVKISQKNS
HPGD inh: blocks human HPGD enzyme activity; P15428; purified HPGD, NADH fluorescence kinetic, PGE2 substrate; Potency, µM, without a hit: at the top dose activity change, negative = inhibition, usual class: inhibitors; 150,000 compounds, 4.3% hits; AID 894; also: potency is read from the fitted curve at half-maximal effect
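20 nM HPGD preincubated 15 min at room temperature with compound in 50 mM Tris-HCl pH 8, 0.01% Tween 20. Started with 1 mM NAD+ and 30 uM prostaglandin E2; NADH fluorescence (360/450 nm) read 5 times over 30-s intervals, last minus first.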
Starred values were filed as active, the others as inactive; ? = inconclusive; . = no result shown; ! = not confirmed by another sample; [ ] = remark or other dose. Shown are actives, neighbours in structure and some others; about 11% of the full set was active somewhere. Unless noted, calls follow the shape of the dose curve; as a rule, active = well fitted inhibition curve with a large enough effect (not every such curve was filed as active); inconclusive = small, poorly fitted or top-dose-only effect, or another doubt; inactive = no such curve, though single readings can be large or run the other way. Unless noted, % is scaled to controls: 0 for no effect and ±100 for the full control effect.

SMILES	PNC assembly inh	ALDH1A1 inh	HPGD inh
COC(=O)C(C(C)=O)C1c2ccccc2C=C(C)N1C(=O)OC (configuration not stated)	.	20%[13.5 µM]	-5%
CC1CCCN(C(=S)Nc2ccc3nc4n(c(=O)c3c2)CCCCC4)C1 (configuration not stated)	-119*	?	-29%
Cc1noc(C)c1C(=O)Nc1sc2c(c1C(N)=O)CCC2	-23	?	?
CCOC(=O)C1=C(C)c2ccccc2OC1(CC)C(=O)OCC (configuration not stated)	.	1%	-11%
O=C1C=C(N2CCN(c3ccccn3)CC2)C(=O)c2c(O)ccc(O)c21	.	-10%[13.5 µM]	-12%
COc1cccc(N2CC(=O)N(NC(=O)CSc3nc(C)cc(C)c3C#N)CC2=O)c1	61	-7%	-2%
Cc1ccc(S(=O)(=O)C(C#N)=C2N(C)c3ccccc3N2C)cc1	.	8%	.
CCN1C(=O)c2cccc3c(S(=O)(=O)NCc4cccnc4)ccc1c23	-2	?	-25%
O=C(c1ccco1)N1CCC2(CC1)CN(C(c1ccccc1)c1ccccc1)C2	.	-13%	-7%
CN(C)CCCC1(c2ccc(F)cc2)OCc2cc(C#N)ccc21 (configuration not stated)	-115*	?	0%
COc1cccc(-c2cc(C(=O)N3C(C)CCCC3C)no2)c1 (configuration not stated)	-91*	?	8.9µM*
Cc1ccc(OCC(=O)Nc2ccc(N3CCOCC3)cc2)c([N+](=O)[O-])n1	.	3%	.
COCCN(C(=O)COc1ccccc1)c1nnc(-c2cccnc2)s1	-28	6%	-13%
O=[N+]([O-])c1ccc(N2CCOCC2)nc1	5	?	?
CCOc1cc(C)cc2oc(=O)cc(-c3ccccc3)c12	-23	22µM*	-12%
Cc1ccc(O)c(-c2cc(C(F)(F)C(F)F)nc(-c3ccccc3)n2)c1	-13	1%	-3%
COc1ccc(NC(=O)CN2CCCCC2)cc1	-6	-18%	-25%
O=C(CCCN1C(=O)c2ccccc2C1=O)Nc1cccc(S(=O)(=O)NC2=NCCC2)c1	.	3%	.
O=S(=O)(c1ccccc1)N1CCC2(CCCN(Cc3nccs3)C2)CC1	.	?	-3%
Cc1ccc(OCC(=O)N2N=C(C(F)(F)F)CC2(O)C(C)(C)C)cc1C (configuration not stated)	24	-3%	-5%
O=S(=O)(Nc1cccc(-c2ccc3nncn3n2)c1)c1ccc(Cl)s1	.	2%	.
CCOc1nc(NCCC2=CCCCC2)nc(N2CCOCC2)n1	-23	-9%	-7%
O=C(Nc1cccc(NC(=O)c2ccccc2[N+](=O)[O-])n1)c1ccccc1[N+](=O)[O-]	16	-17%	-10%
Cc1c(NC(=O)c2ccc(COc3ccc4ccccc4c3)o2)c(=O)n(-c2ccccc2)n1C	42	?	35µM*
Oc1c(I)cc(Cl)c2cccnc12	?	25µM*!	-9%
SMILES	PNC assembly inh	ALDH1A1 inh	HPGD inh
Cc1ccc(CN2CCN(C(=O)c3ccco3)CC2)cc1	-12	-8%	1%
CC(C(=O)Oc1ccc2c(c1)OCO2)N1C(=O)c2ccccc2C1=O (configuration not stated)	23	-5%	-13%
C=CCNC(=S)NCc1ccc(CNC(=S)NCC=C)cc1	.	-10%	.
CCCCC[C@H](O)/C=C/[C@@H]1[C@@H](C/C=C\CCCC(=O)O)[C@H](O)C[C@H]1O	.	0%	-24%
CCN(CC)S(=O)(=O)c1ccc(N=Nc2c(C)[nH]n(C(N)=S)c2=O)cc1	37	7.9µM*	35µM*
Cc1ccc(-c2nnc(N3CCN(C(=O)c4ccco4)CC3)c3ccccc23)cc1	?	14µM*	-15%
CN1CCc2nc(SCC(=O)Nc3ccc(OC(F)(F)F)cc3)c(C#N)c(-c3cccs3)c2C1	-2	3.2µM*	-24%
CCCCC(=O)Nc1ccccc1Oc1ccccc1	.	7%	.
COc1ccc(NC(=O)CSc2ccccc2)c(OC)c1	-81*	4%	-28%
COC(=O)C1=C(C(=O)OC)[C@@H]2N(Cc3ccccc3)c3ccccc3[C@@]23C[C@@H](C(=O)OC)N(S(=O)(=O)c2cccs2)C3=N1	.	-14%[13.5 µM]	-12%
Clc1ccc(-c2nnc(CNC3CC3)o2)cc1	16	8%	-6%
COCCNC(=O)C(C(=O)c1ccc(F)cc1)n1cc(C)ccc1=O (configuration not stated)	.	9%	.
Cc1c(C(=O)NCc2n[nH]c(=S)n2-c2ccc(F)cc2)cccc1[N+](=O)[O-]	.	-1%	.
Cc1onc(-c2ccccc2Cl)c1C(=O)Nc1cccc(-c2nc3ncccn3c2C)c1	-10	?	?
O=c1c(O)c(-c2ccc(O)c(O)c2)oc2c(OC3OC(CO)C(O)C(O)C3O)c(O)cc(O)c12 (configuration not stated)	.	?	28µM*
COc1ccc(C2C(C(C)=O)=C(O)C(=O)N2c2nccs2)c(OC)c1 (configuration not stated)	.	3%	.
CC(C)NC(=O)Cn1nnc(-c2ccc(Cl)cc2)n1	30	10µM*	.
Cc1ccc2oc3c(c(=O)c2c1)C(c1cccc(Cl)c1)N(CCCN1CCOCC1)C3=O (configuration not stated)	?	13µM*	0%
CCCNC(=O)C12CCC(C)(c3nc4cc(C)c(C)cc4nc31)C2(C)C (configuration not stated)	.	9%	.
O=C1CC(c2ccc(F)cc2)Cc2nc(N3CCOCC3)ncc21 (configuration not stated)	-1	28µM*	-21%
Cc1cnc(C(=O)OCC(=O)N(Cc2ccccc2)C(C)C)cn1	.	-3%	.
NC(=O)c1c(NC(=O)c2ccco2)sc2c1CCC2	12	?	?
